RAD54 inh: RAD54 (human) branch migration inhibition; RAD54 Holliday junction branch migration, FAM/BHQ fluorescence; inhibition, % at 10.4 µM; AID 602329; Q92698; 0.14% of 360,000 active;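 active = mean normalized replicate activity at least 40 and at least half of replicates scoring 40 or more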;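 note: inhibitors cause a drop in the FAM fluorescence signal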
N-glyco inh: blocks N-linked glycosylation in D54 reporter cells. D54 ERlucT glycosylation luciferase reporter, 24 h; percent of 100 nM tunicamycin response. reporter increase, % at 12.5 µM. 0.23% of 360,000 active;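 active = mean luciferase reporter signal, scaled so untreated is 0 and the glycosylation-blocking control 100, at or above a set limit in every replicate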;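 note: luciferase carries N-glycosylation sites so blocking glycosylation raises the light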
RAD52 anneal inh: RAD52 (human) annealing inhibition; P43351; recombinant RAD52 DNA annealing, FRET fluorescence; inhibition, % at 18.7 µM; 0.46% of 360,000 active; AID 651710;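 active = every replicate showing at least 50% inhibition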
F508del corr: correctors of CFTR F508del function in bronchial epithelial cells; activity (quench increase), % at 7.58 µM; CFBE cells, YFP halide quenching; stimulated with forskolin plus potentiator P3; % fluorescence drop versus neutral controls; 0.36% of 350,000 active;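 active = mean added fluorescence quench of at least 8% versus neutral control, with both replicates also reaching 8%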;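 note: cells transiently co-express mutant CFTR-F508del with the halide-sensitive YFP; corrector assay measuring rescue of mutant channel to the surface after 24 h compound exposure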
dFosB act: enhances mouse delta FosB homodimer DNA binding; 0.99% of 340,000 active; purified delta FosB, TAMRA-CDK5 oligo fluorescence polarization; percent of positive-control signal above neutral wells; P13346; activation, % at 25 µM;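 active = mean activation above about 17%, with every replicate also reaching it, limit read from the data, passing the limit was not always enough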
Target sequence (P13346 whole entry, looked up): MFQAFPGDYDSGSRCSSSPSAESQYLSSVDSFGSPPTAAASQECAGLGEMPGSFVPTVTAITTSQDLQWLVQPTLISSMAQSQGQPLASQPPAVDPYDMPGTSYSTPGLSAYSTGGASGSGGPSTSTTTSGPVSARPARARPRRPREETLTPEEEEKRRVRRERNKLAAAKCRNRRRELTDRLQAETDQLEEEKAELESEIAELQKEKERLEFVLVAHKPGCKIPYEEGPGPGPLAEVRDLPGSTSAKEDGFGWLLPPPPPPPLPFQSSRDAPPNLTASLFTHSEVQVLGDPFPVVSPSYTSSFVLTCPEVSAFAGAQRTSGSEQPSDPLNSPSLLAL
PvdQ inh: P. aeruginosa PvdQ acylase inhibition; AID 488965; 0.063% of 340,000 active; inhibition, % at 10 µM; purified PvdQ acylase, fluorescence plate reader; in the data active = inhibition above about 30%, passing the limit was not always enough
A number is an active result. The list is not random: actives were taken first. Their share in the collection is about 1.5%.

`COc1ccc(S(=O)(=O)N2CCC3(CC2)CN(C(=O)CN(C)C)[C@@H](CO)c2c3c3ccc(OC)cc3n2C)cc1` gave RAD52 anneal inh inactive and F508del corr inactive.
Screening CCN1CCc2c(sc(NC(=O)Cc3ccccc3)c2C(N)=O)C1 returned RAD54 inh inactive, N-glyco inh inactive, RAD52 anneal inh inactive, F508del corr inactive, dFosB act inactive and PvdQ inh inactive.
C[C@@H]1CN([C@@H](C)CO)C(=O)c2cc(C#Cc3ccccc3F)cnc2O[C@H]1CN(C)C(=O)Cc1ccccc1 was read as RAD54 inh inactive, RAD52 anneal inh inactive and F508del corr inactive.
`O=C(CCN1CCCCC1)N1CCc2c([nH]c3ccccc23)C1c1cccnc1` (stereo unspecified) gave N-glyco inh inactive, RAD52 anneal inh inactive, F508del corr 8.9, dFosB act inactive and PvdQ inh inactive.
Screening Cc1cc(C)c(NC(=O)Cn2nnc(C(=O)Nc3ccc(F)cc3F)c2N)c(C)c1 returned RAD54 inh inactive, N-glyco inh inactive, RAD52 anneal inh inactive, F508del corr inactive, dFosB act 25 and PvdQ inh inactive.
O=C(CC1Sc2ccccc2NC1=O)NNc1cccc(Cl)c1Cl (stereo unspecified) was read as N-glyco inh inconclusive, RAD52 anneal inh inactive, F508del corr 8.3, dFosB act inconclusive and PvdQ inh inactive.
Screening O=C(Nc1cc(F)ccc1F)N1CC(=O)N2[C@@H](CO)[C@H](c3ccc(C#CC4CCCCC4)cc3)[C@@H]2C1 returned RAD52 anneal inh inactive and F508del corr 9.9.
Cc1ccc(C(=O)Nc2cccc(C(F)(F)F)c2)cc1Nc1cnccn1 was read as RAD54 inh inactive, N-glyco inh inactive, RAD52 anneal inh inactive, F508del corr 10, dFosB act inactive and PvdQ inh inactive.
For O=C1NC(=Nc2ccc(O)cc2)S/C1=C/c1ccco1 the results were RAD54 inh inactive, N-glyco inh inactive, RAD52 anneal inh inactive, F508del corr 11, dFosB act inactive and PvdQ inh inactive.
CCCn1c(N)c(C(=O)COC(=O)/C=C/c2ccc(OC(F)F)c(OC)c2)c(=O)[nH]c1=O was read as RAD54 inh inactive, N-glyco inh inactive, RAD52 anneal inh inactive, F508del corr inactive, dFosB act 22 and PvdQ inh inactive.
CNCCNC[C@H](Cc1cccc2ccccc12)NCCc1ccccc1 was read as RAD54 inh inactive, N-glyco inh inactive, RAD52 anneal inh inactive, F508del corr inactive, dFosB act inactive and PvdQ inh inactive.
COc1ccc(S(=O)(=O)N(C)C[C@@H]2Oc3ccc(NC(=O)Nc4ccc5c(c4)OCO5)cc3C(=O)N([C@@H](C)CO)C[C@H]2C)cc1 was read as RAD54 inh 56.6, RAD52 anneal inh inactive and F508del corr inactive.
c1ccc(-c2oc3ncnc(NCCCn4ccnc4)c3c2-c2ccccc2)cc1 was read as RAD54 inh inactive, N-glyco inh inactive, RAD52 anneal inh inactive, dFosB act inactive and PvdQ inh inactive.
`CC(C)Cn1c(N)c(C=O)c(=O)n(C)c1=O` gave RAD54 inh inactive, N-glyco inh inactive, RAD52 anneal inh inactive, F508del corr inactive, dFosB act inactive and PvdQ inh inactive.
Screening Cc1cccc(NC(=O)c2nc[nH]c2C(=O)Nc2cccc(C)c2)c1 returned N-glyco inh inactive, RAD52 anneal inh inactive, F508del corr inactive, dFosB act inactive and PvdQ inh inactive.
For O=c1cc(-c2cccnc2)oc2c1ccc1ccccc12 the results were RAD54 inh 60.2, N-glyco inh inactive, RAD52 anneal inh inactive and F508del corr inactive.
Cc1ccc(S(=O)(=O)N2CCN(C(=O)COC(=O)/C=C/c3ccc(C(F)(F)F)cc3)CC2)c(C)c1 was read as RAD54 inh inactive, N-glyco inh inactive, RAD52 anneal inh inactive, F508del corr inactive, dFosB act inactive and PvdQ inh inactive.
For CC1(C)Cc2c(c(-c3ccco3)nc3sc4c(NCCN5CCOCC5)ncnc4c23)CO1 the results were N-glyco inh inactive, RAD52 anneal inh inactive, F508del corr 9.7, dFosB act inactive and PvdQ inh inactive.
Screening CCOC(=O)c1cnc2c(Cl)cc(Cl)cc2c1NCCCN1CCOCC1 returned RAD54 inh inactive, N-glyco inh inactive, RAD52 anneal inh inactive, F508del corr inactive, dFosB act inactive and PvdQ inh inactive.
Screening C[C@H](CO)N1C[C@H](C)[C@@H](CN(C)S(=O)(=O)c2ccc(Cl)cc2)Oc2ccc(NC(=O)Cc3ccccc3)cc2CC1=O returned RAD54 inh inactive, RAD52 anneal inh inactive and F508del corr inactive.
For COc1ccc(C2C(C(=O)c3ccccc3)N3c4ccccc4C=CC3C2[N+](=O)[O-])cc1 (stereo unspecified) the results were N-glyco inh inactive, RAD52 anneal inh inactive, F508del corr 23, dFosB act inactive and PvdQ inh inactive.
`COc1ccc(N(C)S(=O)(=O)c2cccc(C(=O)Nc3nnc(C4CC4)s3)c2)cc1` gave RAD54 inh inactive, N-glyco inh inactive, RAD52 anneal inh inactive, F508del corr inactive, dFosB act inactive and PvdQ inh inactive.
`COc1ccc(/C(C#N)=C/c2ccccn2)cc1` gave RAD54 inh inactive, N-glyco inh inactive, RAD52 anneal inh inactive, F508del corr inactive, dFosB act inactive and PvdQ inh 53.3.
For Cc1ccc(S(=O)(=O)N[C@H]2CC[C@H](CCn3cc(C(C)C)nn3)O[C@H]2CO)cc1 the results were RAD54 inh inactive, RAD52 anneal inh inactive and F508del corr inactive.
`CN1/C(=C/c2cc[n+](C)c3ccccc23)C=Cc2ccccc21` gave N-glyco inh inactive, dFosB act 51 and PvdQ inh inactive.
`O=C(CCN1CCCCC1)NCC[C@@H]1CC[C@H](NS(=O)(=O)c2cccc(F)c2)[C@H](CO)O1` gave RAD54 inh inactive, RAD52 anneal inh inactive and F508del corr inactive.
`CN/C(=C/[N+](=O)[O-])NCCSCc1csc(CN(C)C)n1` gave RAD54 inh inactive, N-glyco inh inactive, RAD52 anneal inh inactive, F508del corr inactive, dFosB act inactive and PvdQ inh inactive.
O=C(Cc1cccs1)Nc1ccc(-c2nc3ccccc3[nH]2)cc1 was read as RAD54 inh inactive, N-glyco inh 33, dFosB act inactive and PvdQ inh inactive.
`C[C@H](CO)N1C[C@H](C)[C@@H](CN(C)C)Oc2cc(-c3ccc(F)cc3)ccc2S1(=O)=O` gave RAD54 inh inactive, RAD52 anneal inh inactive and F508del corr inactive.
COc1ccccc1NC(=O)N1CC[C@@H]2[C@@H](CO)N(C)c3ccc(-c4cccc(F)c4)cc3[C@@H]21 was read as RAD54 inh inactive, RAD52 anneal inh inactive and F508del corr inactive.
